Calls of active or inactive are those of the source. Unless noted, how the calls were made is not given here.
Tests used:
[1] = tested on: XIP peptide (Xip251-270) binding; experiment: small-molecule binders of XIP peptide, primary screen, biochemical, small-molecule microarray, fluorescence 635/667 nm, 0.1 µg/mL protein (AID 1182); details: fluorescent protein binding, 635 nm, higher = more signal, called active from +8 up or from −8 down
XIP peptide (Xip251-270) = experiment: small-molecule binders of XIP peptide, primary screen, biochemical, small-molecule microarray, fluorescence 635/667 nm, 0.5 µg/mL protein (AID 1183); details: small-molecule microarray binding, fluorescence 635 nm; higher = more signal
[2] = Plasmodium falciparum growth inhibition, primary screen, strain 3D7, DAPI fluorescence, 100 nL (AID 1184);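 further: parasites grown inside human red blood cells in medium with human serum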; details: P. falciparum 3D7 growth, 3 d, higher = more signal
[3] = target: Homeobox protein Hox-A13 (Mus musculus) (UniProt Q62424); experiment: inhibitors of HoxA13-DNA binding, primary screen, biochemical, fluorescence polarization, labeled oligonucleotide (AID 1185); details: 15 min, higher = more signal, called active from +8 up or from −8 down
[4] = inhibitors of hydroxyurea-induced Chk1 phosphorylation, primary screen, imaging, HeLa, phospho-Chk1 antibody, percent positive cells (AID 1186); details: hydroxyurea-induced phospho-Chk1 immunofluorescence imaging, higher = more signal
[5] = inhibitors of hydroxyurea-induced Chk1 phosphorylation, primary screen, imaging, HeLa, phospho-Chk1 nuclear intensity (AID 1187); details: hydroxyurea-induced phospho-Chk1 immunofluorescence imaging, higher = more signal

Chain of Homeobox protein Hox-A13 (Mus musculus) (Q62424 whole entry, looked up): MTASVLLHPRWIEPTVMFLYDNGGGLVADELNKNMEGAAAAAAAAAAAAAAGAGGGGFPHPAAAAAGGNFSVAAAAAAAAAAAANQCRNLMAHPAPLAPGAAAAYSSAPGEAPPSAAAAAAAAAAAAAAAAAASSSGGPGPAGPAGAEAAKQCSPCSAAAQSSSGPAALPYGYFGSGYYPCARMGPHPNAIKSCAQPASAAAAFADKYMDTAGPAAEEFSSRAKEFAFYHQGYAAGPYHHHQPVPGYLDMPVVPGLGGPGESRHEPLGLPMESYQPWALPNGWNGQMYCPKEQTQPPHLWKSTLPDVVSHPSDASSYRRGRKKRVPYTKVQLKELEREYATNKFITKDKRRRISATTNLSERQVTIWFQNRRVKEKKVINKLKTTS

SMILES | composite z-score [1] | composite z-score (XIP peptide (Xip251-270)) | z-score [2] | z-score [3] | z-score [4] | z-score [5]
CC1CC/C=C\[C@H]2OC34C=CCN(C(C)(C)C)C(=O)[C@H]3N(C(CO)C(C)C)C(=O)[C@@H]4C2C(=O)O1 (stereo partly specified) | 1.27 (inactive) | -0.142 | -0.459 | -5.73 (inactive) | 0.015 (inactive) | 0.277 (inactive)
C=CC[C@H](OC(=O)Nc1ccc(SC)cc1)c1ccc(OCCO)cc1 | 1.07 (inactive) | -0.141 | 0.749 | -6.15 (inactive) | 0.108 (inactive) | 1.03 (inactive)
CC(=O)NCCCC[C@@H]1NC(=O)[C@H]2C[C@@H](C(=O)NCCCCCNC(=O)CS)[C@@H](c3cccc(OCCO)c3)N2C1=O | 4.01 (inactive) | 0.854 | -0.559 | -3.69 (inactive) | 0.276 (inactive) | 0.591 (inactive)
CC1(C)C(=O)C(c2ccccc2)=C2CN3C(=O)N(CCc4ccccc4)C(=O)C3(Cc3ccc(C(F)(F)F)cc3)C=C21 (stereo unspecified) | 0.251 (inactive) | 0.279 | -0.745 | -1.55 (inactive) | 0.175 (inactive) | 0.0024 (inactive)
COc1ccc(C(O)C2C=CC3C(=O)N(c4ccccc4)C(=O)C3N2Nc2ccccc2)cc1 (stereo unspecified) | 0.348 (inactive) | 0.572 | 0.913 | -3.76 (inactive) | 0.0679 (inactive) | -0.392 (inactive)
CCCCCCCCCCC(O)C1C=CC2C(=O)N(c3ccccc3)C(=O)C2N1Nc1ccccc1F (stereo unspecified) | 1.69 (inactive) | 0.538 | 0.157 | 0.356 (inactive) | -0.745 (inactive) | -1.48 (inactive)
C=C/C=C/[C@@H]1C(=C)CN([C@@H](Cc2ccccc2)C(=O)OC)[C@H]1[C@@H](O)Cc1ccccc1 | 0.661 (inactive) | 0.58 | 0.135 | -1.8 (inactive) | -0.176 (inactive) | 0.221 (inactive)
C=C(C(=O)CC[C@H](OC(=O)c1ccccc1-c1ccccc1C(=O)O)c1ccccc1OCCO)C(C)C | -0.0286 (inactive) | 0.7 | -2.47 | -5.13 (inactive) | -0.126 (inactive) | -0.0147 (inactive)
COC(=O)C1=CC(CCCO)=CC(c2ccc(CN3CCCC3)cc2)N(Cc2cc3c(cc2Br)OCO3)C=C1C(=O)OC (stereo unspecified) | 2.27 (inactive) | 0.727 | -1.41 | -3.44 (inactive) | 0.119 (inactive) | 0.656 (inactive)
CCOC(=O)C[C@H]1[C@H](OC(=O)c2ccc(-c3ccccc3)cc2)[C@@H](NC(=O)CC(C)C)c2cc(OCCCO)ccc2N1C(=O)c1ccccc1 | 0.22 (inactive) | -0.0545 | -0.419 | -3.33 (inactive) | -0.228 (inactive) | -0.0761 (inactive)
CC(C)[Si]1(C(C)C)OCc2cc(-c3ccc(-c4ccc(Cl)c(Cl)c4)o3)nc(CCc3ccccc3)c21 | -0.218 (inactive) | -0.355 | -0.946 | 0.0584 (inactive) | -0.691 (inactive) | -0.229 (inactive)
O=C(O)[C@H]1C[C@H]2C(=O)N[C@@H](Cc3ccccc3)C(=O)N2[C@H]1c1cccc(OCCO)c1 | -0.0627 (inactive) | 0.152 | -0.74 | -1.74 (inactive) | 0.464 (inactive) | 0.48 (inactive)
[N-]=[N+]=Nc1ccccc1C[C@]1(C(=O)O)N=C(c2ccc(OCCCO)cc2)O[C@H]1c1ccccc1 | 0.471 (inactive) | 0.641 | 0.283 | -5.34 (inactive) | 0.496 (inactive) | 0.558 (inactive)
CC(C)CNC(=O)[C@@H]1c2ccccc2C(=O)N(C2CCCCC2)[C@H]1c1ccc(CO)cc1 | 0.737 (inactive) | 0.652 | -0.68 | -2.05 (inactive) | -0.411 (inactive) | -0.339 (inactive)
C#C[C@@H](CC)O[Si](C#CCCCC#N)(C(C)C)C(C)C | 1.09 (inactive) | 0.261 | -0.574 | -1.27 (inactive) | 0.33 (inactive) | 0.0685 (inactive)
C=CCC(OC(C)=O)[C@@H]1[C@@H](N(Cc2cccc3ccccc23)C(=O)Cc2ccc(F)cc2)c2cc(OCCCO)ccc2N1C(=O)c1ccc(-c2ccccc2)cc1 (stereo partly specified) | -1.31 (inactive) | -1.14 | -1.69 | -1.09 (inactive) | 0.19 (inactive) | -0.39 (inactive)
O=C1C2C=CC(C(O)c3ccc(I)cc3)N(Nc3ccccc3)C2C(=O)N1c1ccccc1 (stereo unspecified) | 0.393 (inactive) | 0.702 | 0.83 | -2.67 (inactive) | -0.007 (inactive) | -1.05 (inactive)
[N-]=[N+]=NCc1ccccc1C[C@@]1(C(=O)N2CCCCC2)N=C(c2ccc(OCCCO)cc2)O[C@@H]1c1ccccc1CN=[N+]=[N-] | 0.0378 (inactive) | -0.0651 | -2.55 | 0.301 (inactive) | -0.382 (inactive) | -0.903 (inactive)

SMILES | composite z-score [1] | composite z-score (XIP peptide (Xip251-270)) | z-score [2] | z-score [3] | z-score [4] | z-score [5]
C=C[C@@H](C)[C@@H](OC(=O)Nc1ccc(SC)cc1)c1ccc(OCCO)cc1 | -0.0412 (inactive) | 0.663 | -0.553 | -5.52 (inactive) | 0.129 (inactive) | 0.387 (inactive)
CN1C(=O)C2C=CC(C(O)c3ccc(I)cc3)N(Nc3ccccc3)C2C1=O (stereo unspecified) | 0.56 (inactive) | 0.755 | -0.371 | -4.54 (inactive) | 0.178 (inactive) | 0.0306 (inactive)
CC(C)C(=C=CC[C@@H](O)c1cccc(OCCO)c1)C[C@@H](O)c1ccccn1 | -0.0008 (inactive) | 0.29 | -0.0244 | -5.17 (inactive) | -0.122 (inactive) | 0.156 (inactive)
COCCOC(=O)N1C(=O)[C@@]2(c3cc(C#CC4(O)CCCCCC4)ccc31)[C@H](C(=O)N1CCN(c3ncccn3)CC1)[C@H]1C(=O)O[C@H](c3ccccc3)[C@H](c3ccccc3)N1[C@@H]2c1ccccc1OCCO | 1.01 (inactive) | 0.61 | -2.07 | -0.77 (inactive) | -0.0411 (inactive) | 0.0349 (inactive)
O=C(CS)NCCCCCCNC(=O)[C@@H]1C[C@@H]2C(=O)NCC(=O)N2[C@@H]1c1ccc(O)cc1 | 1.06 (inactive) | 0.897 | 0.271 | -1.63 (inactive) | -0.0858 (inactive) | 0.201 (inactive)
COCCOC(=O)N1C(=O)[C@@]2(c3cc(C#CC4=CCCCC4)ccc31)[C@H](C(=O)N1CCCCCCC1)[C@H]1C(=O)O[C@H](c3ccccc3)[C@H](c3ccccc3)N1[C@@H]2c1ccc(OCCO)cc1 | -0.404 (inactive) | 0.56 | -2.01 | -15.8 (active) | 0.0039 (inactive) | -0.192 (inactive)
COCCOC(=O)N1C(=O)[C@@]2(c3cc(C#Cc4ccc(OC)cc4)ccc31)[C@H](c1ccc(OCCO)cc1)N1[C@H](c3ccccc3)[C@H](c3ccccc3)OC(=O)[C@H]1[C@@H]2C(=O)Nc1nc2ccccc2s1 | 0.968 (inactive) | 0.414 | -0.817 | 1.31 (inactive) | -0.007 (inactive) | 0.254 (inactive)
[N-]=[N+]=Nc1ccccc1C[C@]1(C(=O)O)N=C(c2ccc(OCCCO)cc2)O[C@H]1c1ccccc1N=[N+]=[N-] | 0.466 (inactive) | 0.532 | -1.5 | -4.13 (inactive) | -0.281 (inactive) | 0.0939 (inactive)
COCCOC(=O)N1C(=O)[C@@]2(c3ccccc31)[C@H](c1ccccc1OCCO)N1[C@H](c3ccccc3)[C@H](c3ccccc3)OC(=O)[C@H]1[C@@H]2C(=O)N1CCCCCCC1 | 1.55 (inactive) | 0.846 | -2.01 | 2.31 (inactive) | 0.203 (inactive) | 0.424 (inactive)
Cc1ccccc1C(O)C1C=CC2C(=O)N(c3ccccc3)C(=O)C2N1Nc1ccc([N+](=O)[O-])cc1 (stereo unspecified) | 1.61 (inactive) | 0.618 | -0.42 | -3.91 (inactive) | -0.0666 (inactive) | -0.614 (inactive)
COc1cc(NN2C(C(O)C3CCCCC3)C=CC3C(=O)N(C)C(=O)C32)cc(OC)c1OC (stereo unspecified) | 0.123 (inactive) | 0.704 | -0.246 | -4.48 (inactive) | 0.281 (inactive) | 0.264 (inactive)
C=CC1c2cc(O)c(OC)cc2CCN1Cc1ccc([N+](=O)[O-])o1 (stereo unspecified) | 0.835 (inactive) | 0.905 | -0.83 | -4.18 (inactive) | -0.131 (inactive) | 0.406 (inactive)
CCN(CC)c1ccc(N2CC=CC34O[C@@H]5C=CCCOC(=O)C5[C@H]3C(=O)N(CCO)[C@@H]4C2=O)cc1 (stereo partly specified) | -0.828 (inactive) | -0.72 | 0.0497 | -5.85 (inactive) | -0.516 (inactive) | -0.584 (inactive)
CC(C)CNC(=O)[C@@]1(C)c2ccccc2C(=O)N(Cc2cc(C(F)(F)F)cc(C(F)(F)F)c2)[C@H]1c1ccc(CO)cc1 | -0.337 (inactive) | 0.145 | -0.607 | -2.63 (inactive) | 0.0613 (inactive) | 0.447 (inactive)
CN(C)C(=O)[C@]1(CCS(=O)(=O)c2ccccc2)N=C(c2ccc(OCCCO)cc2)O[C@@H]1c1ccccc1 | 0.428 (inactive) | 0.701 | -1.96 | -5.77 (inactive) | -0.161 (inactive) | 0.0689 (inactive)
Cc1ccc(S[C@]2(C(=O)NC(C)C)CC(=O)N(C(C)C)[C@@H]2c2ccc(CO)cc2I)cc1 | 0.317 (inactive) | 0.101 | -2.02 | -2.58 (inactive) | 0.0841 (inactive) | 0.925 (inactive)
NCCCCCNC(=O)[C@@H]1C[C@@H]2C(=O)N3CCC[C@H]3C(=O)N2[C@@H]1c1ccc(O)cc1 | 0.0353 (inactive) | 0.0129 | 0.0766 | -1.74 (inactive) | 0.299 (inactive) | 0.235 (inactive)
NC(=O)[C@@H]1[C@H]2C(=O)O[C@H](c3ccccc3)[C@H](c3ccccc3)N2[C@H](c2ccc(OCCO)cc2)[C@@]12C(=O)Nc1ccc(C#CCCO)cc12 | 0.198 (inactive) | 0.808 | 0.195 | -4.88 (inactive) | -0.504 (inactive) | -0.804 (inactive)
